This is a sample that favours compounds with a hit; in the whole collection about 2.4% have one here.
A549 viability – counter-screen for Nrf2 inhibitors: cytotoxicity in A549 cells; AID 504648; Potency, µM (series often up to 46 µM), most hits filed as inhibitors; hit rate 0.16% among 390,000; A549 ARE-Fluc cells, CellTiter-Fluor viability, 18-24 h
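Cytotoxicity counterscreen: CellTiter-Fluor fluorescence was measured in A549 ARE_Fluc cells after 18-24 h of compound exposure in a concentration series. The subsequent BugLite luminescent read reports ARE-luciferase activity.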
Nrf2 block – Nrf2 pathway inhibition; AID 504444; hit rate 2.1% among 360,000; Potency, µM (series often up to 46 µM), actives largely listed as inhibitors; A549 ARE-Fluc reporter, luciferase luminescence, 18-24 h; also: nearly all actives have a fitted effect of over 60% in size
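A549 ARE_Fluc cells, 5000/well, 5% FBS OPTI-MEM; compounds in dose-response, 18-24 h at 37 °C/5% CO2; CellTiter-Fluor viability read (Ex 405/Em 525), then BugLite luciferase luminescence = Nrf2 activity.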
Epigenetic reg – epigenetic control regulation, reporter derepression | AID 1865 | hit rate 0.2% among 280,000 | Potency, µM (titrated, usually from 53.9 µM), most hits filed as activators | murine LDR cells, GFP reporter derepression, 30 h; also: nearly all actives have a fitted effect of over 60% in size
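In this reporter-derepression format, murine cells bearing a silenced integrated CMV-GFP locus incubate with test compound (30 h, 37 C), then are washed and imaged; fluorescent objects of 20–120 um count as induced cells.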
Nrf2 ARE act – activators of Nrf2 (ARE) signaling. hit rate 0.31% among 410,000. AREc32 ARE-luciferase reporter (MCF7-derived line), luminescence, 24 h. Potency, µM (doses to about 46.1 µM), hits mostly activators; also: nearly all actives have a fitted effect of over 65% in size
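Luminescent ARE reporter assay in AREc32_Fluc cells: overnight plating at 37 deg C, 24 hr compound incubation, Steady-Glo added, 30 min RT before reading.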
PINK1 expr mod – modulators of PINK1 expression | PINK1 immunofluorescence, high-content cytometry, 24 h | AID 624263 | hit rate 0.2% among 410,000 | Potency, µM (doses to about 76.6 µM), usual class: activators; active = well fitted activation curve with a large enough effect; inconclusive = small, poorly fitted or top-dose-only effect; cell line not stated here; also: nearly all actives have a fitted effect of over 65% in size
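Compound titrations (5 concentrations, 24 h) on a stable cell line; DMSO and CCCP controls. Endpoint: fixed-cell PINK1 immunofluorescence with mitochondrial, cell and nuclear markers, scanned by microplate cytometer.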
Of the large screens only hits and unclear results are named; the others gave an inactive call. Unless noted, calls follow the shape of the dose curve; as a rule, active = well fitted curve in the direction sought with a large enough effect; inconclusive = small, poorly fitted or top-dose-only effect, or another doubt; inactive = no such curve, though single readings can be large; an effect the other way counts as inactive or inconclusive.

Brc1ccc(C2=CC(c3ccco3)n3nnnc3N2)cc1 (stereo unspecified)	Nrf2 ARE act 5.01µM
CC(C)CCNC(=O)c1cc(-c2ccco2)nc2ccccc12	Nrf2 ARE act inconclusive
Cc1ccc(Nc2cc(C)nn2-c2nc(C)cc(=O)[nH]2)cc1	A549 viability 13µM, Nrf2 block 1.8µM, Nrf2 ARE act inconclusive
COc1ccc(-c2cc(C(=O)N3CCc4c(cnc(C)c4CNC(=O)c4ccsc4)C3)[nH]n2)cc1	none (no result: A549 viability, Nrf2 block, Epigenetic reg, Nrf2 ARE act)
O=C(O)c1c(Sc2ccccc2)c2cc(Cl)ccc2n1Cc1ccc(Cl)cc1	none (no result: A549 viability, Nrf2 block, Nrf2 ARE act, PINK1 expr mod)
COc1ccc(-c2cn3c(n2)sc2cc(C(=O)NC(C)C45CC6CC(CC(C6)C4)C5)ccc23)cc1 (stereo unspecified)	none
COc1cc2c(NC3CCN(C)CC3)nc(N3CCCN(C)CC3)nc2cc1OCC1CCCCN1 (stereo unspecified)	none (no result: A549 viability, Nrf2 block, Epigenetic reg, Nrf2 ARE act)
Cc1cc(-c2ccccc2)nc(SCC(=O)c2cccc([N+](=O)[O-])c2)n1	Nrf2 block inconclusive, PINK1 expr mod inconclusive
COc1cc(=O)n2c(c1C(=O)NCc1nonc1C)CCN(C(=O)c1cccc(C)c1C)CC2	none (no result: A549 viability, Nrf2 block, Epigenetic reg, Nrf2 ARE act)
Cc1cccc(-n2[nH]c(C)c(C=Nc3ccc4[nH]c(=O)[nH]c4c3)c2=O)c1	Epigenetic reg inconclusive, PINK1 expr mod 32µM
CC(OC(=O)c1snc(C(=O)NC2CCCCC2)c1N)C(=O)NC(C)(C)C (stereo unspecified)	Nrf2 block 11µM
Cc1cccc(N2CCN(c3nc4ccc(C(=O)c5ccccc5)cc4n4cnnc34)CC2C)c1 (stereo unspecified)	none
CCCNc1nc(C#N)nc(Nc2ccccc2)n1	none (no result: Epigenetic reg, Nrf2 ARE act, PINK1 expr mod)
CCOc1ccccc1N(CC(=O)Nc1ccc(OC)c(Cl)c1)S(=O)(=O)c1ccccc1	none (no result: Nrf2 block)
COc1ccc(-c2nc3ccccc3o2)cc1NC(=O)COc1ccc(C(C)(C)C)cc1	Nrf2 block inconclusive
CCOC(=O)Cc1c(Sc2ccccc2)c2ccccc2n1C	Nrf2 block 23µM
COc1ccc(-c2nn(-c3ccccc3)cc2C(=O)NC(=S)NNC(=O)c2ccncc2)cc1	Nrf2 block 21µM
COc1ccnc(CSC(N)=Nc2ccccc2OC)c1	Epigenetic reg 3.55µM
CCN1CCN(c2cc(C)c3cc(NC(=O)c4cc(OC)c(OC)c(OC)c4)ccc3n2)CC1	none (no result: Nrf2 block)
CC(=O)c1cc(-c2ccccc2)n(CCC(=O)Nc2nc3c(C)cccc3s2)c1C	none (no result: Nrf2 block)
CCOc1cccc2c1OC(c1cc(OC)c(OC)c(OC)c1)N1N=C(c3ccc(C)o3)CC21 (stereo unspecified)	Nrf2 block inconclusive, Nrf2 ARE act 13µM
CN(C)c1ccc2nc3c(=O)[nH]c(=O)nc-3n(CC(O)C(O)C(O)CO)c2c1 (stereo unspecified)	A549 viability 10µM, Nrf2 block inconclusive (no result: Epigenetic reg)
O=C(N/N=C/c1cc([N+](=O)[O-])ccc1O)c1cccc2cc[nH]c12	A549 viability inconclusive, Nrf2 block 23.1µM, PINK1 expr mod inconclusive
O=C(Nc1ccc(OC(F)(F)F)cc1)c1ccc2nccnc2c1	A549 viability inconclusive, Nrf2 block 13µM
CCN(CC)CCNC(=O)c1cc(-c2ccc(Br)s2)nc2ccccc12	none
Cc1cc(-c2nnc(SCC(=O)Nc3ccc(C(F)(F)F)cc3)n2C)no1	Nrf2 block 23µM
Cc1oc2ncn(CC(C)C)c(=O)c2c1C(=O)N1CCN(c2ccc(F)cc2)CC1	none
COc1ccc(-c2cc(C)nc(SCC(=O)c3cccc([N+](=O)[O-])c3)n2)cc1	Nrf2 block 21µM
Cc1cnc(SCc2ccccn2)nc1C1CCCN(C(=O)c2coc3c2C(=O)CCC3)C1 (stereo unspecified)	none (no result: A549 viability, Nrf2 block, Epigenetic reg, Nrf2 ARE act)
Cc1nn(Cc2ccc(Cl)cc2)c(C)c1NC(=O)CCCn1nc(C)c([N+](=O)[O-])c1C	A549 viability inconclusive, Nrf2 block 20.6µM
COc1cc(Br)cc(/C=N/NC(=O)Cc2ccc(C(F)(F)F)cc2[N+](=O)[O-])c1O	A549 viability inconclusive, Nrf2 block 16µM
Cn1c(=O)c2cc(C(=O)NC3CCCCCC3)sc2c2ccccc21	A549 viability inconclusive, Nrf2 block 18µM
COc1ccc(NC(=S)NC(NC(=O)c2cccc(C)c2)C(Cl)(Cl)Cl)c([N+](=O)[O-])c1 (stereo unspecified)	Nrf2 block inconclusive
Cc1cccc(NC(=O)C2CCN(S(=O)(=O)c3ccc4c(c3)OCCCO4)CC2)n1	Nrf2 block 14.6µM (no result: Epigenetic reg)
Cc1ccccc1NC(=O)c1nc(S(=O)(=O)Cc2ccccc2F)ncc1Cl	none (no result: A549 viability, Nrf2 block, Epigenetic reg, Nrf2 ARE act)
O=C(C1CCC1)N1CCN(c2ccnc3cc(Cl)ccc23)CC1	none
COc1ccc2c(CNCCc3ccc(SC)cc3)c(C(=O)O)n(Cc3ccc(F)cc3)c2c1	A549 viability inconclusive, Nrf2 block inconclusive
O=S(=O)(O)c1cccc2c(N=Nc3ccc(O)c4ncccc34)cccc12	A549 viability 12µM (no result: Epigenetic reg)
CC(C)c1ccc(C(=O)Nc2ccc(CN3CCOCC3)cc2)cc1	Nrf2 block inconclusive (no result: Epigenetic reg)
CN1CCN(C(=O)CCCN2C(=O)/C(=C/c3cccc(Br)c3)SC2=S)CC1	A549 viability inconclusive, Nrf2 block inconclusive, Nrf2 ARE act 13µM (no result: Epigenetic reg)
O=C(O)CSc1cccc[n+]1[O-]	none
O=C(Nc1cc(Br)ccc1O)c1cnn2c(C(F)F)cc(C3CC3)nc12	Nrf2 ARE act 2.5µM
Cc1ccccc1C(=O)NCC(=O)OC(C(=O)Nc1cc(C(F)(F)F)ccc1Cl)c1ccccc1 (stereo unspecified)	none (no result: Epigenetic reg, Nrf2 ARE act, PINK1 expr mod)
CN(C)CC(C)(C)CNC(=O)c1ccc(-n2c(=O)c(=O)[nH]c3ccccc32)cc1	none (no result: A549 viability, Nrf2 block, Nrf2 ARE act, PINK1 expr mod)
CC(C)n1c(SCC(=O)Nc2nc3c(s2)CCCC3)nc2c1c(=O)n(C)c(=O)n2C	Nrf2 block 23µM
O=S(Cc1cc(Oc2ccccc2)nc(-c2ccccc2)n1)c1ccccc1 (stereo unspecified)	Nrf2 block 10µM
O=C(Nc1ccc2c(c1)OCO2)N1CCN(c2ncc(C(F)(F)F)cc2Cl)CC1	Nrf2 block 9.2µM
CCCc1cc(-c2n[nH]c(C(=O)OCC)c2-c2cscn2)c(O)cc1O	Nrf2 block 29µM
COc1ccc(Cn2c(SCc3ccc(C(=O)NC4CCCCC4)cc3)nc3cccnc32)cc1	A549 viability inconclusive, Nrf2 block 18.4µM
CCN(C[C@H]1N[C@@](Cc2ccccc2)(C(=O)OC)[C@H]2C(=O)N(Cc3ccccc3)C(=O)[C@@H]12)C(=O)C1CCCCC1	A549 viability inconclusive, Nrf2 block 15µM (no result: Epigenetic reg)
Cc1ccc(CCNC(=O)c2ccc(CSCc3ccccc3C)o2)cc1	none (no result: Nrf2 block)
